# Screens: PubChem BioAssay, National Center for Advancing Translational Sciences (NCATS)
# This is one part of a sample in which hits are shown more often than they occur.
# RECQ1 helicase = inhibitors of human RECQ1 DNA helicase. Potency, µM (series often up to 57.3 µM), usual class: inhibitors. 0.54% of 240,000 active. RECQ1 DNA unwinding, red fluorescence kinetic read. P46063; note: nearly all actives have a fitted effect of over 30% in size
#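 RECQ1T1 50 nM; forked duplex (20 bp + 30-nt ss tails) 200 nM, ATP 2 mM final; pH 8.0, 2 mM MgCl2, 2.5 ug/ml poly(dI-dC); 15 min compound preincubation; discontinuous kinetic read over 2 h at RT.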
# TDP1 block = TDP1 (human) enzyme inhibition; 0.28% of 350,000 active; Potency, µM (top dose mostly 130 µM), usual class: inhibitors; recombinant TDP1, AlphaScreen DNA substrate cleavage; Q9NUW8; note: nearly all actives have a fitted effect of over 40% in size
#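 Tdp1 1 nM final; 15 min RT w/ cpd; substrate 15 nM, 5 min; beads 10 ug/ml, 10 min; AlphaScreen read. Neg ctrl: no enzyme.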
# KAT2A inh = GCN5L2 (KAT2A) acetyltransferase inhibition; AID 504327; Potency, µM (highest dose often 58.9 µM), most hits filed as inhibitors; 0.21% of 390,000 active; GCN5L2 HAT assay, ThioGlo1 CoA-SH fluorescence
# Target sequence (Q92830 whole entry, looked up): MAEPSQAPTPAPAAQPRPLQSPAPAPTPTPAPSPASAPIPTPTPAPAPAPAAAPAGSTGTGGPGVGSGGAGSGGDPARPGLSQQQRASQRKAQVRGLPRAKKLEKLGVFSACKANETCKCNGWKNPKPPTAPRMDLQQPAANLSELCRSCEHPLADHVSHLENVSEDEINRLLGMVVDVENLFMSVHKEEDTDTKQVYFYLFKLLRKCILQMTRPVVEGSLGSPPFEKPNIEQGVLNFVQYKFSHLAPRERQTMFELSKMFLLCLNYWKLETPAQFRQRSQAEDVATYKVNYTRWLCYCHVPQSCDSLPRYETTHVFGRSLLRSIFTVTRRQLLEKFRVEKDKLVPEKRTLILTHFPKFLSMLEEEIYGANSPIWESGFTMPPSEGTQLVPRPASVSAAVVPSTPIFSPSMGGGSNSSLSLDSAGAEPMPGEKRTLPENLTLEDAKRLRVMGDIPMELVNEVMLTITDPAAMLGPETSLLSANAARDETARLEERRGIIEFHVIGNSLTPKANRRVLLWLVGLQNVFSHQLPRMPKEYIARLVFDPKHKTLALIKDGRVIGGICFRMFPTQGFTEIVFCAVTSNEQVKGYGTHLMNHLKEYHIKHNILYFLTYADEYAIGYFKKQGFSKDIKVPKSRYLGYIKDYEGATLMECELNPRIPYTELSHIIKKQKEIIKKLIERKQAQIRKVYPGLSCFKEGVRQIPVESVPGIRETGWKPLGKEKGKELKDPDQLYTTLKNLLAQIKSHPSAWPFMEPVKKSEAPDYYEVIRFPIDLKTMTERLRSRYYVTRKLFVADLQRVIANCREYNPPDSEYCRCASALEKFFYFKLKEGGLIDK
#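 Enzyme at 20nM final was mixed with library compounds for 15 min at room temperature. Peptide H3(1-25) at 75uM, acetyl-CoA at 70uM and ThioGlo1 at 50uM were then added. Plates were read immediately and after 20 min (Ex340nm/Em540nm).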
# BLM inh = Bloom syndrome helicase (human) inhibition; recombinant BLM DNA unwinding, fluorescence dequenching; 0.2% of 350,000 active; Potency, µM (doses to about 56.1 µM), actives largely listed as inhibitors; note: nearly all actives have a fitted effect of over 35% in size
# APEX1 inh = inhibitors of human APE1 endonuclease; AID 2517; P27695; 0.35% of 350,000 active; recombinant APE1, TAMRA/BHQ-2 abasic DNA cleavage fluorescence; Potency, µM (doses to about 65.8 µM), usual class: inhibitors; note: nearly all actives have a fitted effect of over 55% in size
#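 Kinetic fluorescence read (525 ex/598 em nm, three reads 60 s apart) of AP-site incision; signal = third minus first read. Enzyme 0.75 nM, dual-labelled THF duplex 50 nM, compound preincubation 15 min RT.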
# KDM4E inh = blocks human JMJD2E demethylase activity; JMJD2E catalytic domain, FDH-coupled NADH fluorescence (FDH is formaldehyde dehydrogenase); AID 2147; Potency, µM (titrated, usually from 57.1 µM), usual class: inhibitors; B2RXH2; 1.6% of 230,000 active; active = well fitted inhibition curve with a large enough effect, not every such curve was filed as active; inconclusive = small, poorly fitted or top-dose-only effect, or another doubt; inactive = no such curve, though single readings can be large or run the other way; note: nearly all actives have a fitted effect of over 50% in size
# Numbers stand for hits; n = inactive; u = inconclusive; x = not tested or not shown; ! = not confirmed by another sample; [ ] = dose if it differs, or a comment. Unless noted, calls come from the whole dose curve; as a rule, active = well fitted curve in the direction sought with a large enough effect; inconclusive = small, poorly fitted or top-dose-only effect, or another doubt; inactive = no such curve, though single readings can be large; an effect the other way counts as inactive or inconclusive.
SMILES,RECQ1 helicase,TDP1 block,KAT2A inh,BLM inh,APEX1 inh,KDM4E inh
CCOC(=O)N1CCN(/[N+]([O-])=N/Oc2ccc([N+](=O)[O-])cc2[N+](=O)[O-])CC1C (configuration not stated),n,n,x,n,n,x
Cc1cccc(N2C(=O)NC(=O)/C(=C\c3cccn3-c3ccc(Cl)cc3)C2=O)c1,32µM,n,n,n,n,n
c1nc[n]([Sn]([CH]2CCCCC2)([CH]2CCCCC2)[CH]2CCCCC2)n1,n,n,n,n,n,x
CCc1ccc(N2C(=O)NC(=O)/C(=C\c3cccn3CCOc3ccc(C(C)C)cc3)C2=O)cc1,25µM,n,n,n,n,n
Nc1ccc(Cl)cc1C(=O)c1ccccc1,n,n,n,n,u,n
Cc1cc(/C=C2\C(=O)NC(=O)N(Cc3ccco3)C2=O)c(C)n1-c1ccc(O)cc1,n,n,n,25µM,n,n
C[n+]1c2ccccc2nc2ccc(NCCO)cc21,x,x,n,18µM,27µM,x
O=C1NC(=O)C(=Cc2ccc(Sc3ccccc3)o2)C(=O)N1,n,n,n,n,n,u
O=[N+]([O-])c1cccc(CN2CC=C(c3ccc(F)cc3)CC2)c1,x,x,n,n,n,x
BrCC(Br)C1CCC(Br)C(Br)C1 (configuration not stated),n,32µM!,n,x,n,x
CCOc1cncc(/C=C/CCNC)c1,n,n,n,n,n,x
CNc1ccc2nc3ccccc3[n+](C)c2c1,x,x,n,18µM,21µM,x
Clc1nc(Cl)nc(Cl)n1,n,n,x,x,n,x
C=C(C)C(N)=O,n,n,x,x,n,x
Cc1cccc(N2C(=O)NC(=O)/C(=C/c3ccc([N+](=O)[O-])o3)C2=O)c1,n,x,25µM,n,u,n
CN1CC[C@@]2(C)c3cc(O)ccc3N(C)[C@@H]12,n,n,x,n,n,6.3µM
Cc1cc(/C=C2\C(=O)NC(=O)N(Cc3ccccc3)C2=O)c(C)n1-c1ccc(Cl)c(C(=O)O)c1,35µM,x,u,n,u,u
CC(=O)N(O)[C@@H]1c2cc(C#N)ccc2OC(C)(C)[C@H]1O,n,n,x,n,n,u
CC(C)CON=O,n,n,x,x,n,x
O=C1NC(=O)N(c2ccc(Cl)cc2)C(=O)/C1=C\c1ccc(Sc2nc3ccccc3[nH]2)o1,25µM,n,u,n,u,n
CCOC(=O)N(C)C(=O)CSP(=S)(OCC)OCC,n,n,n,n,n,x
CC1Oc2cc3c(-c4c(O)cc(O)c5c(O)c6c(cc45)OC(C)C(C)C6=O)c(O)cc(O)c3c(O)c2C(=O)C1C (configuration not stated),25µM,n,25µM,n,u,20µM
CC12CCC3C4CCC(=O)C(O)=C4CCC3C1CCC2OC(=O)CCC1CCCC1 (configuration not stated),x,x,n,n,x,x
O=[N+]([O-])C(Br)Br,n,n,x,x,n,x
CC(C)c1ccc(N2C(=O)NC(=O)/C(=C/c3cnc(-c4ccccc4)nc3)C2=O)cc1,n,u,n,n,n,8.9µM
SMILES,RECQ1 helicase,TDP1 block,KAT2A inh,BLM inh,APEX1 inh,KDM4E inh
S=P(c1ccccc1)(c1ccccc1)c1c[nH]c2ccccc12,x,n,x,x,x,x
CSc1nnc([C@@H](N)Cc2c[nH]c3ccccc23)o1,n,n,n,n,n,4.5µM
C=C1CC[C@H](O)C/C1=C/C=C1\CCC[C@]2(C)[C@H]1CC[C@H]2[C@@H](C)CCCC(C)C,n,n[21 µM],n,n,n,n
CCC12CCN(CCc3ccc(F)cc3)CC1Oc1c(O)cccc12 (configuration not stated),x,x,x,x,n,x
O=[N+]([O-])c1ccccc1-c1ccccc1,n,n,x,x,n,x
C=CC=O,n,n,x,x,n,x
C=CC(C)(C)c1c2c(c(O)c3c(=O)c4ccc(O)c(O)c4oc13)C=CC(C)(C)O2,n,n,x,n,n,u
O=C1NC(=O)C(=Cc2coc3ccc(O)cc3c2=O)C(=O)N1,n,x,n,n,n,18µM
O=C1NC(=O)C(=Cc2ccc(OCCOc3ccc([N+](=O)[O-])cc3)cc2)C(=O)N1,n,n,n,n,n,28µM
COc1ccc(CNCCc2c[nH]c3ccccc23)c(OC)c1OC,x,x,n,n,n,x
CN1C(=O)C(=Cc2coc3ccccc3c2=O)C(=O)N(C)C1=O,n,n,n,n,n,n
COc1ccccc1CCNCc1ccc(OC)c(OC)c1OC,n,n,n,n,n,5.6µM
COc1ccc(CN2C(=O)NC(=O)/C(=C/c3ccc([N+](=O)[O-])o3)C2=O)cc1,10µM,n,22µM,u,u,n
CCSc1nnc([C@@H](N)Cc2c[nH]c3ccccc23)o1,n,n,n,n,n,u
CC(=O)C1CCC2C3CCC4=CC(=O)CC[C@@]4(C)C3CC[C@]12C (some centres not stated),n,n,n,n,n,n
Cc1cccc(N2C(=O)NC(=O)/C(=C\C=C\c3ccco3)C2=O)c1,22µM,n,n,n,u,n
CSc1ncc(/C=C2/C(=O)NC(=O)N(c3ccc(C(C)C)cc3)C2=O)cn1,n,n,n,n,n,u
CCCCc1ccc(C(=O)O)nc1,n,n,n,n,n,10µM
COc1ccc(-c2oc3cc(OC)ccc3c(=O)c2O)cc1,n,n,u,n,n,u
O=C1NC(=O)N(c2ccc3c(c2)OCO3)C(=O)/C1=C/c1ccc(N2CCCC2)o1,n,n,n,n,n,n
C[C@]12CC[C@H]3[C@@H](CCC4=CC(=O)CC[C@@H]43)[C@@H]1CC[C@@H]2OC(=O)CCc1ccccc1,x,x,x,x,n,x
CN1C(=O)/C(=C\c2ccc(N3CCCCC3)o2)C(=O)NC1=S,n,n,n,n,n,n
CN1CCN(c2ccc(/C=C3\C(=O)NC(=S)N(c4cccc(Br)c4)C3=O)o2)CC1,14µM,n,n,n,n,n
Cc1ccc(N)cc1N,n,n,n,x,n,x
C[C@]12CC[C@@H]3c4ccc(O)c(O)c4CC[C@H]3[C@@H]1CC[C@@H]2O,n,n,n,n,n,1.4µM
SMILES,RECQ1 helicase,TDP1 block,KAT2A inh,BLM inh,APEX1 inh,KDM4E inh
O=c1[nH]c(=O)n(Cc2ccco2)c(O)c1C=NCc1cccs1,n,n,x,n,n,n
O=[N+]([O-])c1cccc(CN2CCN(Cc3ccc(Cl)cc3)CC2)c1,n,n,n,n,n,28µM
CCC(CO)NC(=O)C1C=C2c3cccc4[nH]cc(c34)CC2N(C)C1 (configuration not stated),n,n,n,n,n,u
CCC1CN2CCC1CC2C(Oc1cc2ccccc2c2ccccc12)c1ccnc2ccc(O)cc12 (configuration not stated),n[11.5 µM],n[21 µM],x,n[12.4 µM],n[12.4 µM],x
[CH3][Hg][Cl],n,n,x,x,n,x
CN(C)C1C(=O)C(C(N)=O)=C(O)[C@@]2(O)C(=O)C3=C(O)c4c(O)cccc4[C@@](C)(O)C3CC12 (some centres not stated),n,n,n,n,n,2.5µM
CC[C@@H]1CN2CCc3cc(OC)c(OC)cc3[C@@H]2C[C@@H]1C[C@H]1NCCc2cc(OC)c(OC)cc21,n,n,n[0.501 µM],n,n,n
